Our source for the growth values is PubChem BioAssay (NCI).

Compounds without any hit were thinned out: in the full panel of roughly 83,000, 20% have a hit.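 Values shown are percent growth following 48 h exposure of cells in 96-well plates to a single concentration of compound; below 10 was considered active.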 Activity calls are given as the source filed them.

The subject of this test is HL-60(TB) leukemia. In words: NCI-60 one-dose screen, 48 h (100 = growth as untreated, 0 = no growth, -100 = all killed). The note with it: 10 µM unless noted.
On to `CCCCCC(=O)OCc1ccc(Cl)c(Cl)c1`, for which the growth is 97.2% (inactive).
The figure for `COc1ccc(-c2nc(/C=C3\SC(=NCc4ccccc4)NC3=O)c3ccccn23)cc1` is -7.59% (active).
For the molecule `CCOc1cc(Cl)c(C(C)NC(=O)c2cccc(OC)c2)cc1OCC` (stereo not given), the growth was -32.8% (active).
The figure for `CCCn1c(=S)sc2c(NNC(C)=O)nc(C)nc21` is 58.1% (inactive); for `C=C[C@@H]1C[C@H](O)Cc2c(C)cc(C)cc2N1` it is -16.4% (active).
As for `O=c1[nH]c(N2CCC(Cc3ccccc3)CC2)nc2sc3c(c12)CCCC3`, the growth was 95.7% (inactive).
On to `CN(Cc1ccccc1)c1nc(Cl)c(C2CC(c3ccc4c(c3)OCO4)=NN2c2cc(Cl)cc(Cl)c2)s1` (stereo not given), for which the growth is 105% (inactive).
For `COc1ccc(-c2cc(-c3cc(OC)c(OC)c(OC)c3)c(C#N)c(=O)n2CCCCCC(=O)NO)cc1`, the growth was 103% (inactive).
With `Cc1ccc(C(=O)/C=C/c2ccccc2)s1`, the growth was 97.1% (inactive).
On to `CC(=O)Cc1cc(-c2cc(CC(C)=O)[nH]n2)n[nH]1`, for which the growth is 88.1% (inactive).
For the molecule `CC(C)Oc1nc2c(c(=O)n(C)c(=O)n2C)n1C`, the growth was 95.3% (inactive).
`C[n+]1cccc(CC(=O)NO)c1`: the growth was 94.7% (inactive).
Under `COc1cc(OC)c(C(=O)/C=C/c2cccc(C(F)(F)F)c2)c(OC)c1` stands -26.6% (active); under `COc1cc(NC(C)CCCN)c2nc(C)ccc2c1Oc1ccc(F)cc1` (stereo not given), 87.9% (inactive); under `O=C(NCCCNC(=O)OCc1ccc2c(Br)cc(Br)c(O)c2n1)OCc1ccc2c(Br)cc(Br)c(O)c2n1`, -25.4% (active).
As for `CC(C)(C)OC(=O)CC(S(=O)(=O)c1ccccc1)S(=O)(=O)c1ccccc1`, the growth is 76.2% (inactive).
The figure for `CCCC[P+](c1ccccc1)(c1ccccc1)c1ccccc1` is 16.3% (inactive); for `CCC(C)/C(=C\C#N)NCCCN/C(=C/C#N)C(C)CC` (stereo not given) it is 64.6% (inactive).
Turning to `N#CC1=C(c2ccccc2)Nc2c(c(-c3ccc(Cl)cc3)nn2-c2ccccc2)C12C(=O)Nc1ccc(Cl)cc12` (stereo not given), the growth was 48.2% (inactive).
Under `CCCCCSB(SCCCCC)c1ccccc1` stands 104% (inactive).
The figure for `CCOC(=O)c1c(C)nc2c(c1N)C(=O)C(=O)N2CCc1ccc(OC)c(OC)c1` is 65.6% (inactive); for `COc1c(B(O)O)cc(F)cc1-c1nc2ccc3[nH]ncc3c2c2c1CCCC2` it is -2.38% (active); for `Cc1ccccc1/C=C/C(=O)c1cccc(OCCCCOc2cccc(C(=O)/C=C/c3ccccc3C)c2)c1` it is 81.8% (inactive).
The figure for `Cn1ccnc1C(=O)/C=C/c1ccc(CC(=O)Nc2cc(F)c(F)c(F)c2)cc1` is -31.2% (active); for `N#CC1=C(N)Oc2ccc3ccccc3c2C1c1ccc([N+](=O)[O-])cc1` (stereo not given) it is 39.8% (inactive).
Consider `COc1ccc(C(=O)c2cc(F)c(F)c(OC)c2F)cc1OC(=O)CCl`, for which the growth is 11.7% (inactive).
Take `COc1ccc(C(=S)N2CCN(c3cccc(Cl)c3)CC2)cc1`: the growth was 130% (inactive).
The figure for `O=c1c2ccccc2c(Br)c(Br)c2ccccc12` is 70.9% (inactive).
The figure for `CO[C@H]1CC[C@@]2(C)C(=CC[C@H]3[C@@H]4C[C@H](O)C[C@@]4(C)CC[C@@H]32)C1` is 22.6% (inactive); for `CS(=O)(=O)c1ccc(C(=O)N/N=C/c2cccc3ccccc23)cc1` it is 37.5% (inactive).
With `COc1c(C)c(C)c(OC)c2c1[nH]c(=O)c1c3cccnc3cn21`, the growth was 112% (inactive).
For `Clc1cc(Cl)cc(N2N=C(c3cccc(Nc4ccncc4)c3)CC2c2ccc(Br)cc2)c1` (stereo not given), the growth was 17.3% (inactive).
Regarding `c1cc(OCCN2CCCCC2)ccc1CNc1ccc2nc(CCC3CCCCC3)[nH]c2c1`, the growth is -31.6% (active).
Regarding `O=C(NO)c1ccc(Cn2c(=O)n(CCc3ccc(O)cc3)c(=O)c3ccccc32)cc1`, the growth was 89.3% (inactive).
Under `CCC(C)[C@H](NC(=O)Nc1cc(C(F)(F)F)cc(C(F)(F)F)c1)C(=O)N[C@@H](Cc1cn(C)cn1)C(=O)OC` (stereo not given in full) stands -78.4% [100 µM] (active); under `COc1cc2ncn3c(=O)c4c5c(sc4nc3c2cc1OC)CCCCC5`, 100% (inactive); under `CCOC(=O)c1c(C)nc2ccccc2c1/C=C/c1cccs1`, 87.3% (inactive).
For the molecule `Cc1cc(=O)oc2cc(OCc3cn(CC(O)CO)nn3)ccc12` (stereo not given), the growth is 110% (inactive).
Consider `O=C(Nc1cccc2c1C(=O)c1cccc(Nc3cccc4c3C(=O)c3cccc(NC(=O)c5ccccc5)c3C4=O)c1C2=O)c1ccccc1`, for which the growth is 118% (inactive).
Under `COc1ccc(S(=O)(=O)NCCNc2nccc(-c3c(-c4cccc(N)c4)nc4sccn34)n2)cc1` stands 116% (inactive).
